Data: PubChem BioAssay AID651951 (The Scripps Research Institute Molecular Screening Center, 2012)
Among all 2,400 compounds or so, about 1,100 (46%) were called active. So high a share suggests a set chosen from earlier hits. A selection follows. Values without a mark were called inactive.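 Rule for the calls: active = inhibition above the run cutoff, the mean inhibition of all test compounds plus 3 SD (cut at about 49% in these data); inactive = the rest.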

Molecular target: Trace amine-associated receptor 1 (Homo sapiens) (UniProt Q96RJ0)
Assay: TAAR1 desensitization by agonist hits, confirmation, counter-screen for TAAR1 agonist project, cell-based, fluorescence, tachyphylaxis (AID 651951);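 note: beta-PEA stimulus applied at its EC80; loss of beta-PEA calcium signal after compound pretreatment read as receptor desensitization; 0% = DMSO with beta-PEA at EC80 and 100% = DMSO alone without agonist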
Conditions: CHO RD-HGA16 hTAAR1, Fluo-8 calcium, beta-PEA response inhibition; at 3 µM; active compounds read high

Trace amine-associated receptor 1 (Homo sapiens), sequence (Q96RJ0 whole entry, looked up): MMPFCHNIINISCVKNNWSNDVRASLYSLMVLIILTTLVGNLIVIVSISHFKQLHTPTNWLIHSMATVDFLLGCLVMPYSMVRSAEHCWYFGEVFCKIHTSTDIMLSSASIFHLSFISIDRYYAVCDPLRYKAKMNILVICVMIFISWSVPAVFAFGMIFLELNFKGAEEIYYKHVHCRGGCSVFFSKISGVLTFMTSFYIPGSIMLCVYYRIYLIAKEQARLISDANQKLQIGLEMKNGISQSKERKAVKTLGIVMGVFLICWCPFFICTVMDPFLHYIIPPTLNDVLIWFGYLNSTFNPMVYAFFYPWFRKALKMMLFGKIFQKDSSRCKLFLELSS

Row | SMILES | inhibition
1 | Nc1nonc1-n1nnc(C(=O)N/N=C/c2ccc(Cl)cc2)c1-c1ccc2c(c1)OCO2 | 37.8%
2 | COc1ccc(C(=O)CN2C(=O)NC(C)(c3ccc(C)cc3)C2=O)cc1OC (configuration not stated) | 10.7%
3 | Nc1cccc2c1C(=O)N(Cc1nnc(-c3ccccc3Br)o1)C2=O | 26.5%
4 | CC(=O)Oc1ccc(Cn2c(C)c(C(=O)NCc3ccc(C#N)cc3)sc2=O)cc1 | 72.9% (active)
5 | O=C(NNC(=S)NC(=O)c1cn(-c2ccccc2)nc1-c1ccccc1)c1ccncc1 | 79.3% (active)
6 | COc1ccc(CC(N)c2csc(NC(=O)Cc3ccccc3)n2)cc1 (configuration not stated) | 23.6%
7 | CCc1ccccc1S(=O)(=O)Cc1ccc(C(=O)NCCc2ccccc2)o1 | 77.1% (active)
8 | Cc1cc(=O)oc2c(C)c(OCC(=O)NCCN3CCOCC3)ccc12 | 2.28%
9 | CCCCCc1c(-c2ccc(OC)c(OC)c2)ncn1CCc1ccccc1OC | 97.1% (active)
10 | CCCc1cc(C(=O)Nc2ccc(C(=O)OC)cc2)cs1 | 11%
11 | CCCCCC(=O)NC(=S)NNC(=O)c1ccc([N+](=O)[O-])cc1 | 61% (active)
12 | CSc1nc(N)c(C#N)c(-c2ccccc2Cl)c1C#N | 24.1%
13 | COc1cc(OC)c(-n2cc(-c3ccc(Cl)cc3)[nH]c2=O)cc1Cl | 79.8% (active)
14 | CCC(c1nnnn1Cc1ccco1)N(CCc1ccccc1)Cc1cc2ccc(OC)cc2[nH]c1=O (configuration not stated) | 13.2%
15 | CN(C)CCCN(C(=O)c1ccc(S(=O)(=O)N2CCCc3ccccc32)cc1)c1nc2ccc(F)cc2s1 | 53.1% (active)
16 | Nc1c(C(=O)c2cccs2)sc2nsc(SCCN3CCCCC3)c12 | 60.8% (active)
17 | COc1ccc(C(N)c2csc(NC(=O)Nc3cccc(C(F)(F)F)c3)n2)cc1 (configuration not stated) | 44.9%
18 | c1ccc(Nc2nc(N3CCOCC3)c3ccccc3n2)cc1 | 93% (active)
19 | O=C(COC(=O)Cc1ccccc1F)NCCc1ccccc1 | 86% (active)

Row | SMILES | inhibition
20 | CCCC1CCC(=NNC(=S)NCCc2ccccc2)CC1 (configuration not stated) | 51.7% (active)
21 | Cc1ccn2c(=O)c(C(=O)NCCC3=CCCCC3)c(O)nc2c1 | 65.7% (active)
22 | NC(=O)C1=C[C@H](c2csc3ccccc23)C[C@H](OCc2ccc(CO)cc2)O1 | 50.8% (active)
23 | CCCSc1nc2c(c(=O)n(C)c(=O)n2C)n1Cc1ccc(C)cc1 | 37.9%
24 | c1ccc2c(c1)C(=NC1CCCCC1)NC2=NC1CCCCC1 | 42.2%
25 | CN(C)c1ccc(/C=C2\NC(=S)N(Cc3ccccc3)C2=O)cc1 | 63.9% (active)
26 | CC(NC(=O)c1cc(-c2ccccc2)on1)c1ccccc1 (configuration not stated) | 51.1% (active)
27 | Nc1c(NCCc2ccccc2)c2ccccc2oc1=O | 53.6% (active)
28 | S=C(NCCCc1cnc[nH]1)NCCCN(Cc1ccc(Cl)c(Cl)c1)c1ccc(Br)cn1 | 59.7% (active)
29 | O=C(N[C@H](C(=O)N1CCC[C@H]1C(=O)NCCc1ccccc1Cl)c1ccccc1)c1ccccc1 | 85.5% (active)
30 | c1ccc2c(c1)OCC(CNc1ncnc3nc[nH]c13)O2 (configuration not stated) | 106% (active)
31 | O=C(O)C1C2C=CC(O2)C1C(=O)NCCc1cccc(Cl)c1 (configuration not stated) | 92.1% (active)
32 | COc1ccc(NC(=O)C(=O)NCC(c2ccco2)N2CCc3ccccc3C2)cc1 (configuration not stated) | -6.26%
33 | O=C1CCCN2N=C(SCC(=O)Nc3ccc(Br)cc3)SC2=N1 | 36.4%
34 | O=C(Nc1cccc(NC(=O)c2ccc(Br)cc2)c1)c1ccccc1 | -9.63%
35 | CCCCCCCCCCOC(=O)Cn1c(COc2ccc(C)cc2)[n+](C)c2ccccc21 | 102% (active)
36 | COc1ccc(OC)c(C(c2nnnn2C(C)(C)C)N2CCc3ccccc3C2)c1 (configuration not stated) | 17.8%
37 | O=C(NCCc1ccccc1)C(=O)NCC1OCCN1S(=O)(=O)c1cccs1 (configuration not stated) | 36.3%
38 | Cc1cc(C)c2cc(C#N)c(N3CCNCC3)nc2c1 | 79.8% (active)

Row | SMILES | inhibition
39 | CCCCCc1c(-c2cccc(Br)c2)ncn1CCc1ccccc1OC | 20.5%
40 | O=Cc1c(NCCc2cccc(F)c2)c2ccccc2[nH]c1=O | 36.8%
41 | CN(C)CCCN(C(=O)c1ccc(S(=O)(=O)N2CCCCCC2)cc1)c1nc2ccc(Br)cc2s1 | 41.1%
42 | CCc1ccc(-c2nn(-c3ccccc3)cc2CSC(=N)N)cc1 | 25.1%
43 | Fc1ccc(NC(=S)N2CCc3[nH]c4ccccc4c3C2)cc1 | 28.1%
44 | O=C(CSc1nc(-c2ccco2)cc(C(F)(F)F)n1)NCc1cccs1 | -5.52%
45 | CCC(c1nnnn1Cc1ccco1)N(CCc1ccccc1)Cc1cc2cccc(C)c2[nH]c1=O (configuration not stated) | 20.6%
46 | N#Cc1ccc(OCCCN2CCC(C(O)(c3ccccc3)c3ccccc3)CC2)c(F)c1 | 23.9%
47 | CCOC(=O)Cc1csc(NC(=O)Nc2ccccc2)n1 | 28.9%
48 | CCCCCc1c(Cc2ccccc2)ncn1CCc1ccccc1OC | 88.8% (active)
49 | CC(=O)Nc1ccccc1Sc1ccc2c3c(cccc13)C(=O)N(c1ccc(C)cc1)C2=O | 5.11%
50 | CCCc1ccc(OCC(=O)NNC(=S)NC(=O)c2ccco2)cc1 | 71.9% (active)
51 | COc1cccc(-c2cnc(OC(C)(C)C)nc2OC(C)(C)C)c1 | 3.93%
52 | O=C1C=C(c2ccc(Cl)cc2)C(=O)N1Nc1ccccc1 | 72.8% (active)
53 | Cn1c(=O)c(=O)n(C)c2cc(S(=O)(=O)NCCc3ccccc3)ccc21 | 73.1% (active)
54 | COc1ccc(OC)c(NC(=S)N2CCc3ccccc3C2)c1 | 40.2%
55 | Nc1cc(OC(=O)c2ccccc2Br)nn1S(=O)(=O)c1ccccc1 | 11.7%
56 | CN(C(=O)CN(CCO)CC(=O)N(C)C(C)(C)Cc1ccccc1)C(C)(C)Cc1ccccc1 | 94.8% (active)
57 | CCN(CC)c1ccc2oc(=O)c(C)nc2c1 | 25.7%
